Experimental data reported in PubChem BioAssay (NCATS).
Results filed as inconclusive are left out. Active and inactive are the calls of the source. Calls follow the shape of the dose curve; as a rule, active = well fitted inhibition curve with a large enough effect; inconclusive = small, poorly fitted or top-dose-only effect; inactive = flat fitted curve, though single readings scatter.

Experiments:
CRL-7250 = normal cell line; experiment: Cytotoxic Profiling of Annotated Libraries Using Quantitative High-Throughput Screening (AID 1296008); conditions: Five cell lines viability, CellTiter-Glo ATP luminescence, 48-72 h; max response: active compounds read low
Summary of the method: (§1)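 Compounds were pin-transferred onto cells and incubated 48 or 72 hr at 37 degree Celsius, 95% humidity. CellTiter-Glo was added, plates sat 10 min at room temperature, then ATP-coupled luminescence was imaged as the viability read-out.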

HEK293 = experiment: as above; conditions: Five cell lines viability, CellTiter-Glo ATP luminescence, 48-72 h; max response: active compounds read low
Summary of the method: as §1

HaCat [1] = experiment: as above; conditions: Five cell lines viability, CellTiter-Glo ATP luminescence, 48-72 h; max response: active compounds read low
Summary of the method: as §1

KB-3-1 = experiment: as above; conditions: Five cell lines viability, CellTiter-Glo ATP luminescence, 48-72 h; max response: active compounds read low
Summary of the method: as §1

NIH3T3 = experiment: as above; conditions: Five cell lines viability, CellTiter-Glo ATP luminescence, 48-72 h; max response: active compounds read low
Summary of the method: as §1

MCC-13 = experiment: qHTS assay to identify novel small-molecules to repurpose for Merkel cell carcinoma treatment (AID 1296009); conditions: MCC and control cell lines, CellTiter-Glo viability, 72 h; series mostly up to 46 µM
Summary of the method: (§2)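 Cells exposed to NPC (8-point) and MIPE (11-point) compound dilutions for 72 hr at 37 degree celsius; viability read by CellTiter-Glo luminescence, normalized to no-cell and DMSO in-plate controls.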

MCC-26 = experiment: as above; conditions: MCC and control cell lines, CellTiter-Glo viability, 72 h; series mostly up to 46 µM
Summary of the method: as §2

MKL-1 = experiment: as above; conditions: MCC and control cell lines, CellTiter-Glo viability, 72 h; series mostly up to 46 µM
Summary of the method: as §2

MKL-2 = experiment: as above; conditions: MCC and control cell lines, CellTiter-Glo viability, 72 h; series mostly up to 46 µM
Summary of the method: as §2

HACAT [2] = experiment: as above; conditions: MCC and control cell lines, CellTiter-Glo viability, 72 h; at 44.8 µM (top of the series) unless noted
Summary of the method: as §2

HEK293T = experiment: as above; conditions: MCC and control cell lines, CellTiter-Glo viability, 72 h; at 44.8 µM (top of the series) unless noted
Summary of the method: as §2
% is scaled to controls: 0 for no effect and ±100 for the full control effect.
Also: nearly all actives have a fitted effect of over 60% in size.

CC(=O)OCC(=O)[C@@]1(O)CCC2C3CCC4=CC(=O)CC[C@]4(C)C3[C@@H](O)C[C@@]21C (stereo partly drawn)
inactive: outcome (CRL-7250) | max response (HEK293) 2.9% | max response (HaCat [1]) 3.13% | max response (KB-3-1) 0.5% | max response (NIH3T3) 0.645% | Potency (MCC-13) | Potency (MCC-26) | Potency (MKL-1) | Potency (MKL-2)

CC(C)(C)C(O)/C=C/c1ccc2c(c1)OCO2 (stereo not drawn)
inactive: outcome (CRL-7250) | max response (HEK293) 0.172% | max response (HaCat [1]) -0.175% | max response (KB-3-1) -0.272% | max response (NIH3T3) -4.85% | Potency (MCC-13) | Potency (MCC-26) | Potency (MKL-1) | Potency (MKL-2)

O=C(O)CNC(=O)CNC(=O)CNC(=O)CSC(=O)c1ccccc1
inactive: max response (CRL-7250) -5.45% | max response (HEK293) -4.78% | max response (HaCat [1]) -1.1% | max response (KB-3-1) 4.32% | max response (NIH3T3) 1.99% | Potency (MCC-13) | Potency (MCC-26) | Potency (MKL-1) | Potency (MKL-2)

CC(=O)OCC(=O)Nc1cc(C#N)cc(NC(=O)COC(C)=O)c1Cl
inactive: outcome (CRL-7250) | max response (HEK293) -14.4% | max response (HaCat [1]) 0.636% | outcome (KB-3-1) | max response (NIH3T3) -0.147% | Potency (MCC-13) | Potency (MCC-26) | Potency (MKL-1) | Potency (MKL-2)

CC(C)NC(=O)c1ccc(C=O)cc1
inactive: max response (CRL-7250) -4.83% | outcome (HEK293) | outcome (HaCat [1]) | max response (NIH3T3) 3.81% | outcome (HACAT [2]) | outcome (HEK293T) | Potency (MCC-13) | Potency (MCC-26) | Potency (MKL-1) | Potency (MKL-2)

CC1(C)S[C@@H]2[C@H](NC(=O)C(c3ccccc3)S(=O)(=O)O)C(=O)N2[C@H]1C(=O)O (stereo partly drawn)
inactive: max response (CRL-7250) 1.53% | max response (HEK293) -0.254% | max response (HaCat [1]) -6.19% | max response (KB-3-1) -0.526% | max response (NIH3T3) 2.04% | Potency (MCC-13) | Potency (MCC-26) | Potency (MKL-1) | Potency (MKL-2)

OCc1cccnc1
inactive: max response (CRL-7250) -0.394% | max response (HEK293) -2.02% | max response (HaCat [1]) 3.51% | max response (KB-3-1) 3.27% | outcome (NIH3T3) | Potency (MCC-13) | Potency (MCC-26) | Potency (MKL-1) | Potency (MKL-2)

CN(C)CCN1CCN(c2cccc(Cl)c2)C1=O
inactive: max response (CRL-7250) -6.51% | outcome (HEK293) | outcome (HaCat [1]) | outcome (NIH3T3) | outcome (HACAT [2]) | outcome (HEK293T) | Potency (MCC-13) | Potency (MCC-26) | Potency (MKL-1) | Potency (MKL-2)

O=C(O)c1ccccc1S
inactive: max response (CRL-7250) -0.928% | max response (HEK293) 0.0683% | max response (HaCat [1]) 1.95% | max response (KB-3-1) -5.69% | max response (NIH3T3) 1.26% | Potency (MCC-13) | Potency (MCC-26) | Potency (MKL-1) | Potency (MKL-2)

CC(C)C(C)(C)C(C)(C)C(C)(C)S
inactive: max response (CRL-7250) -4.15% | max response (HEK293) -4.55% | max response (HaCat [1]) 4.37% | max response (KB-3-1) -15.8% | max response (NIH3T3) -4.3% | Potency (MCC-13) | Potency (MCC-26) | Potency (MKL-1) | Potency (MKL-2)

CN1N=C(C(N)=O)CCC1=O
inactive: outcome (CRL-7250) | outcome (HEK293) | outcome (HaCat [1]) | outcome (NIH3T3) | outcome (HACAT [2]) | outcome (HEK293T) | Potency (MCC-13) | Potency (MCC-26) | Potency (MKL-1) | Potency (MKL-2)

Nc1nnnn1-c1ccccc1
inactive: max response (CRL-7250) -0.0528% | max response (HEK293) -1.05% | max response (HaCat [1]) -26.2% | max response (KB-3-1) 7.05% | max response (NIH3T3) -4.79% | Potency (MCC-13) | Potency (MCC-26) | Potency (MKL-1) | Potency (MKL-2)

Oc1ccccc1-c1nnco1
inactive: outcome (CRL-7250) | outcome (HEK293) | outcome (HaCat [1]) | max response (NIH3T3) 1.39% | outcome (HACAT [2]) | outcome (HEK293T) | Potency (MCC-13) | Potency (MCC-26) | Potency (MKL-1) | Potency (MKL-2)

OCCc1ccccc1
inactive: max response (CRL-7250) 4.7% | max response (HEK293) -1.38% | max response (HaCat [1]) -14.1% | max response (KB-3-1) -8.71% | max response (NIH3T3) -0.715% | Potency (MCC-13) | Potency (MCC-26) | Potency (MKL-1) | Potency (MKL-2)

CCCCCC1Nc2cc(C(F)(F)F)c(S(N)(=O)=O)cc2S(=O)(=O)N1 (stereo not drawn)
inactive: max response (CRL-7250) -8.64% | max response (HEK293) -4.59% | max response (HaCat [1]) -13.3% | max response (KB-3-1) -12.8% | outcome (NIH3T3) | Potency (MCC-13) | Potency (MCC-26) | Potency (MKL-1) | Potency (MKL-2)

CC1c2ccccc2CN1NC(=O)c1ccc(Cl)c(S(N)(=O)=O)c1 (stereo not drawn)
inactive: max response (CRL-7250) -8.72% | max response (HEK293) -4.92% | max response (HaCat [1]) 0.897% | max response (KB-3-1) 8.25% | max response (NIH3T3) 2.57% | Potency (MCC-13) | Potency (MCC-26) | Potency (MKL-1) | Potency (MKL-2)

CCc1cc(S(=O)(=O)O)c2cc(C(C)C)cccc1-2
inactive: max response (CRL-7250) 4.56% | max response (HEK293) -0.992% | max response (HaCat [1]) 0.42% | max response (KB-3-1) 7.96% | max response (NIH3T3) 1.41% | Potency (MCC-13) | Potency (MKL-1) | Potency (MKL-2)

NS(=O)(=O)c1ccc(N2CCCCS2(=O)=O)cc1
inactive: max response (CRL-7250) -11.1% | outcome (HEK293) | outcome (HaCat [1]) | outcome (NIH3T3) | outcome (HACAT [2]) | outcome (HEK293T) | Potency (MCC-13) | Potency (MCC-26) | Potency (MKL-1) | Potency (MKL-2)

O=C(c1ccco1)N1CCNCC1
inactive: max response (CRL-7250) -10.9% | outcome (HEK293) | outcome (HaCat [1]) | max response (NIH3T3) 4.52% | outcome (HACAT [2]) | outcome (HEK293T) | Potency (MCC-13) | Potency (MCC-26) | Potency (MKL-1) | Potency (MKL-2)

C[C@H]1NCc2cc(-c3ccc4c(=O)c(C(=O)O)cn(C5CC5)c4c3OC(F)F)ccc21
inactive: max response (CRL-7250) -16.7% | max response (HEK293) -17.6% | max response (HaCat [1]) -3.8% | max response (KB-3-1) -9.83% | max response (NIH3T3) 3.52% | Potency (MCC-13) | Potency (MCC-26) | Potency (MKL-1) | Potency (MKL-2)

CCOC(=O)OCC/C(SC(=O)OCC)=C(\C)N(C=O)Cc1cnc(C)nc1N
inactive: max response (CRL-7250) -3.12% | max response (HEK293) -0.945% | max response (HaCat [1]) -10.8% | max response (KB-3-1) -13.2% | outcome (NIH3T3) | Potency (MCC-13) | Potency (MCC-26) | Potency (MKL-1) | Potency (MKL-2)

CC(NC(CCc1ccccc1)C(=O)O)C(=O)N1C(=O)N(C)CC1C(=O)O (stereo not drawn)
inactive: max response (CRL-7250) 1.99% | outcome (HEK293) | outcome (HaCat [1]) | max response (NIH3T3) -5.8% | outcome (HACAT [2]) | outcome (HEK293T) | Potency (MCC-13) | Potency (MKL-1) | Potency (MKL-2)

Cc1ccc(-c2ccccc2C#N)cc1
inactive: max response (CRL-7250) 2.16% | outcome (HEK293) | outcome (HaCat [1]) | max response (NIH3T3) 3.01% | outcome (HACAT [2]) | outcome (HEK293T) | Potency (MCC-13) | Potency (MCC-26) | Potency (MKL-1) | Potency (MKL-2)

COC(=O)/C=C\C(=O)OC
inactive: max response (CRL-7250) -5.33% | outcome (HEK293) | outcome (HaCat [1]) | outcome (NIH3T3) | outcome (HACAT [2]) | outcome (HEK293T) | Potency (MCC-13) | Potency (MCC-26) | Potency (MKL-1) | Potency (MKL-2)
